# In PubChem BioAssay (Tox21):
# Results filed as inconclusive are left out. Calls of active or inactive are those of the source. Calls come from the whole dose curve.
# Biological target: Acetylcholinesterase (Homo sapiens) (UniProt P22303)
# Experiment: Acetylcholinesterase (AChE) small molecule antagonists: colormetric cell-based qHTS assay (AID 1347395); note: nearly all actives have a fitted effect of over 30% in size
# Conditions: SH-SY5Y cells AChE activity, colorimetric (Ellman); series mostly up to 115 µM; activity, negative = inhibition: at the top concentration
# Text: National Center for Advancing Translational Sciences [NCATS]
# Division of Preclinical Innovation [DPI]
# U.S. Environmental Protection Agency [EPA]
# National Institutes of Environmental Health Sciences [NIEHS]
# National Toxicology Program [NTP]
# U.S. Food and Drug Administration [FDA]
# Acetylcholinesterase (AChE) is the primary cholinesterase in the body that hydrolyzes a key neurotransmitter, acetylcholine. Inhibition of AChE activity can lead to neurotoxicity. The known inhibitors include organophosphorous pesticides (OP), chemical warfare agents, drugs, and various phytochemicals.
# A homogenous cell-based assay using the Amplite Colormetric acetylcholinesterase assay kit (AAT Bioquest, Sunnyvale, CA) was used to evaluate the chemicals in the Tox21 10K library that inhibit AChE activity. The assay uses 5, 5-dithiobis-(2-nitrobenzoic acid) (DTNB) to quantify the thiocholine produced from the hydrolysis of acetylthiocholine by AChE from the SH-SY5Y cells.
# Tox21 Assay Protocol Summary:
# For the cell-based AChE assay, 2,000 SH-SY5Y cells in 4 uL/well were dispensed into black, clear-bottom 1536-well plates using a Multidrop Combi dispenser (Thermo Scientific, MA). The assay plates were incubated overnight at 37 C to allow cells to attach to the wells, followed by the transfer of 23 nL of compound or DMSO (vehicle control) by a Pintool Station (Wako Automation, CA). The plates were incubated for 30 min at 37 C and 5% CO2, followed by the addition of 4 uL of detection cocktail solution (DTNB, acetylthiocholine) into each well using a Flying Reagent Dispenser (Beckman Coulter, CA) and then 90 min incubation at 37 C.
# % is set by controls: 0 for no effect and ±100 for the full control effect; potency is the fitted concentration of half-maximal effect.
# Chain of Acetylcholinesterase (Homo sapiens) (P22303 whole entry, looked up): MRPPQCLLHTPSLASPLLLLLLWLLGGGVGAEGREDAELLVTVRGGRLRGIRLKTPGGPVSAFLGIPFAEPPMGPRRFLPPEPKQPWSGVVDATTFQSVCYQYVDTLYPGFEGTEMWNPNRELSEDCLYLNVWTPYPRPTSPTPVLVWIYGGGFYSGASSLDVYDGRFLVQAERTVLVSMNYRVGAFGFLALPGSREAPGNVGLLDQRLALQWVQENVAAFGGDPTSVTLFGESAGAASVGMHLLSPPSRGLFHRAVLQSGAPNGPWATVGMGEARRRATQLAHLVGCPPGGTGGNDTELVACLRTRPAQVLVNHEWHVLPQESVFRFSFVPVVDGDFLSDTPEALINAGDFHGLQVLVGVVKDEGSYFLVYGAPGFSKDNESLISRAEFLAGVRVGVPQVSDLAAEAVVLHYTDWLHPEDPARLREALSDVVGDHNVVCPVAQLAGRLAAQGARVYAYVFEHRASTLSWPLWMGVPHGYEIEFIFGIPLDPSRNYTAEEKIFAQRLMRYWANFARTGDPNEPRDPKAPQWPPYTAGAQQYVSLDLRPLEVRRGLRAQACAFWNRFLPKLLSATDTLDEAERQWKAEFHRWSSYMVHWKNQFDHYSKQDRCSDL
Structure (SMILES),"activity, negative = inhibition",Potency
O=S(=O)(c1ccc(Cl)cc1)c1ccc(Cl)cc1,1.5% (inactive),
CCCCN(CCCC)C(=S)[S-].CCCCN(CCCC)C(=S)[S-].[Zn+2],-8.08% (inactive),
O=c1[nH]c2ccccc2n1C1CCN(CCCC(c2ccc(F)cc2)c2ccc(F)cc2)CC1,,inactive
O=C/C(Cl)=C(/Cl)C(=O)O,-10.7% (inactive),
c1cc[c]([Sb]([c]2ccccc2)[c]2ccccc2)cc1,3.56% (inactive),
Oc1ccc(C(c2ccc(O)cc2)(C(F)(F)F)C(F)(F)F)cc1,,inactive
C[CH2][Hg][N]1C(=O)C2C(C1=O)C1(Cl)C(Cl)=C(Cl)C2(Cl)C1(Cl)Cl (stereo not given),0.291% [at 23.6 µM] (inactive),
CCCCCCCCCCBr,-0.983% (inactive),
COC12CC[C@@]3(C[C@@H]1C(C)(O)C(C)(C)C)[C@H]1Cc4ccc(O)c5c4[C@@]3(CCN1CC1CC1)[C@H]2O5 (stereo not given in full),-0.337% (inactive),
ClC1=C(Cl)C2(Cl)C3C(Cl)C=CC3C1(Cl)C2(Cl)Cl (stereo not given),,inactive
COP(=O)(CCC(=O)NCO)OC,-0.306% (inactive),
CCOCn1c(-c2ccc(Cl)cc2)c(C#N)c(Br)c1C(F)(F)F,-8.37% (inactive),
O=c1ssc(Cl)c1Cl,2.84% (inactive),
C[C@@H]1CC[C@@]2(OC1)O[C@H]1[C@@H](O)[C@H]3[C@@H]4CC[C@H]5C[C@@H](O[C@@H]6O[C@H](CO)[C@H](O[C@@H]7O[C@H](CO)[C@@H](O)[C@H](O[C@@H]8OC[C@@H](O)[C@H](O)[C@H]8O)[C@H]7O[C@@H]7O[C@H](CO)[C@@H](O)[C@H](O[C@@H]8O[C@H](CO)[C@@H](O)[C@H](O)[C@H]8O)[C@H]7O)[C@H](O)[C@H]6O)[C@H](O)C[C@]5(C)[C@H]4CC[C@]3(C)[C@H]1[C@@H]2C,-5.1% (inactive),
Cc1ccc(OP(=O)(Oc2ccccc2)Oc2ccccc2)cc1,,20.3 µM (active)
O=C1c2ccccc2C(=O)C1C(=O)C(c1ccccc1)c1ccc(Cl)cc1 (stereo not given),0.312% (inactive),
CC(C)C1CCC(Cc2ccc(Cl)cc2)C1(O)Cn1cncn1 (stereo not given),0% (inactive),
Clc1ccc(-c2ccccc2)cc1,0.388% (inactive),
CC(=O)c1ccc(-c2ccccc2)cc1,-0.404% (inactive),
CCCCCCCCCCCCBr,-5.72% (inactive),

Structure (SMILES),"activity, negative = inhibition",Potency
CN(C)CCc1c[nH]c2ccc(O)cc12,-0.315% (inactive),
NNC(=O)c1ccccc1,0.409% (inactive),
CCCCOP(=O)(CCCC)OCCCC,-0.0667% (inactive),
C=CC(=O)N(C)C,0.672% (inactive),
CCc1cc(C)cc(CC)c1-c1c(OC(=O)C(C)(C)C)n2n(c1=O)CCOCC2,-3.46% (inactive),
CCCCCCCCCBr,1.8% (inactive),
CC[C@H](C)[C@H]1O[C@]2(C=C[C@@H]1C)C[C@@H]1C[C@@H](C/C=C(\C)[C@@H](O[C@H]3C[C@H](OC)[C@@H](O[C@H]4C[C@H](OC)[C@@H](O)[C@H](C)O4)[C@H](C)O3)[C@@H](C)/C=C/C=C3\CO[C@@H]4[C@H](O)C(C)=C[C@@H](C(=O)O1)[C@]34O)O2,1.17% [at 52.9 µM] (inactive),
CC(=O)Nc1ccc2c(c1)Cc1ccccc1-2,-0.795% (inactive),
c1ccc2c(c1)OCC(C1=NCCN1)O2 (stereo not given),-2.14% [at 52.9 µM] (inactive),
Clc1ccc(C(c2ccccc2Cl)C(Cl)(Cl)Cl)cc1 (stereo not given),,inactive
C[C@]12CC[C@H](O)C[C@H]1CC[C@@H]1[C@@H]2C[C@@H](O)[C@]2(C)[C@@H](C3=CC(=O)OC3)CC[C@]12O,-1.19% (inactive),
C1CCC2CCCCC2C1 (stereo not given),2.16% (inactive),
CC(C)(C)c1ccc(CSc2cnn(C(C)(C)C)c(=O)c2Cl)cc1,3.98% (inactive),
C[C@]12CC[C@H]3[C@@H](CCC4=CC(=O)CC[C@@]43C)[C@@H]1CC[C@@H]2O,-2.72% (inactive),
C=CCOC(N)=O,-2.45% (inactive),
ClC1=C(Cl)[C@]2(Cl)[C@H]3[C@H]([C@H]4C=C[C@H]3C4)[C@@]1(Cl)C2(Cl)Cl,-0.717% (inactive),
CN(CCCC(O)c1cccnc1)N=O (stereo not given),-1.11% (inactive),
Clc1ccc(C(Cl)(Cl)Cl)c(Cl)c1,0.245% (inactive),
CC(C)(c1ccc(O)c(-c2ccccc2)c1)c1ccc(O)c(-c2ccccc2)c1,0.485% (inactive),
Oc1ccc(C2(c3ccc(O)cc3)CCCCC2)cc1,-9.19% (inactive),
